Experimental data: PubChem BioAssay (EPA / NIEHS)
Records with an inconclusive call do not appear. Calls of active or inactive are those of the source. How the source made its calls: active means hit-call score of the fitted dose curve at least 0.9, where 1 is the maximum; inconclusive means response in the unintended direction; inactive means score below 0.9.

Experiment: TOX21_p53_BLA_p3_viability: Viability Assessment in the Tox21 HCT-116 p53 Agonism Beta-lactamase Assay, Phase 3 (AID 2283593);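 further: cells exposed to compound for 16 h before reading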
From the text: TOX21_p53_BLA_p3 is a cell-based, single-readout assay that uses HCT116, a human intestinal cell line, […] in a 1536-well plate.TOX21_p53_BLA_p3_viability is an assay readout measuring cellular ATP content and detected with CellTiter-Glo Luciferase-coupled ATP quantitation.TOX21_p53_BLA_p3_viability used a type of viability reporter where loss-of-signal activity can be used to understand changes in the cell viability. Furthermore, this assay endpoint can be referred to as a secondary readout, because this assay has produced multiple assay endpoints where this one serves a viability function. To generalize the intended target to other relatable targets, this assay endpoint is annotated to the cell cycle intended target family, where the subfamily is cytotoxicity.
Thawing Method: Place 14 mL of pre-warmed thaw medium into a 15 mL of conical tub. Remove the vial of cells to be thawed from liquid nitrogen and thaw rapidly by placing at 37C in a water bath with gentle agitation for 1-2 minutes. Decontaminate the vial by wiping with 70% ethanol before opening in a biological safety cabinet. Transfer the vial contents drop-wise into 14 mL of thaw medium in a sterile 15-mL conical tub. Centrifuge cells at 900 rpm for 4 minutes and resuspend in thaw medium. Transfer contents to the T75 tissue culture flask containing Thaw Medium and place flask in a humidified 37C/5% CO2 incubator. Switch to growth medium at first passage.Propagation Method: Aspirate medium, rinse once in DPBS, add 0.25% Trypsin/EDTA and swirl to coat the cell evenly. Add an equal volume of Growth Medium to inactivate Trypsin after 2-3 minutes incubation at 37C. Centrifuge cells at 900 rpm for 4 minutes and resuspend in growth medium. Cell should be passage or fed at least twice a week.Assay Protocol: Harvest cells from culture in growth medium and resuspend in assay medium. 2.2 Dispense 4000 cells/5 uL/well into 1536-well black/clear bottom plates using a Multidrop dispenser. After the cells were incubated at 37C for 5 hours, 23 nL of compounds dissolved in DMSO were transferred to the assay plate by a PinTool resulting in a 217-fold dilution. Incubate the plates for 16 hours at 37C, 5% CO2. Add 1 uL of 6X LiveBLAzer FRET B/G (CCF4-AM) Substrate Mixture to each well using a BioRAPTR dispenser and incubate the plates at room temperature for 2 hours. Measure fluorescence intensity at 460 and 530 nm emission and 405 nm excitation by an Envision detector. Data is expressed as the ratio of 460nm/530nm emissions. Add 4 uL of Cell-titer Glo to each well using BioRAPTR and incubate the plates at room temperature for […]. For cell viability readout that measures cytotoxicity, 4 ul/well of CellTiter-Glo reagent was added into the assay plates using a Flying Reagent Dispenser. After 30 min incubation at room temperature, the luminescence intensity in the plates was measured using a ViewLux plate reader.

SMILES	outcome
C[C@]12C=CC(=O)C=C1CC[C@H]1[C@@H]3C[C@@H](O)[C@](O)(C(=O)CO)[C@@]3(C)C[C@H](O)[C@@]12F	inactive
O=C(N[C@H](CO)[C@H](O)c1ccc([N+](=O)[O-])cc1)C(Cl)Cl	inactive
C=CN1CCCC1=O	inactive
c1ccc2cc3ccccc3cc2c1	inactive
CCc1cccc(CC)c1N	inactive
CCOC(N)=O	inactive
OC(Cn1cncn1)(Cn1cncn1)c1ccc(F)cc1F	inactive
c1ccc(C(O[C@@H]2CCCN(CCc3ccc4c(c3)OCO4)C2)c2ccccc2)cc1	inactive
NC(=O)NN=Cc1ccc([N+](=O)[O-])o1	inactive
CCCCCCCC/C=C\CCCCCCCC(=O)OC[C@@H](O)[C@H]1OC[C@H](O)[C@H]1O	inactive
CCCc1ccccc1	inactive
OCc1c[nH]c2ccccc12	inactive
c1ccc2ncccc2c1	inactive
CCCCOC(=O)c1ccccc1	inactive
S=P(N1CC1)(N1CC1)N1CC1	inactive
OC(CCl)CCl	inactive
O=C1CN(N=Cc2ccc([N+](=O)[O-])o2)C(=O)N1	inactive
NNC(=O)c1ccncc1	inactive
CC(C)c1nnc2ccc(-c3ocnc3-c3cc(F)ccc3F)cn12	inactive
CCCCCCCCCCCCCCO	inactive
CCn1nc(C)c2c1C(=O)NCC(c1ccc(O)cc1)=N2	inactive
CCc1ccc(O)c(C(C)(C)C)c1	inactive
OCCOCCOCCO	inactive
CCCCCCCCCCCCCCCCOS(=O)(=O)O	inactive
CC(=O)c1ccccc1	inactive
Cc1cccc(O)c1C	inactive
CCCCC(CC)C(=O)OCCOCCOCCOC(=O)C(CC)CCCC (configuration not stated)	inactive
